# ChEMBL document CHEMBL3988442, “University of Dundee, Small-Polar-MMV Screening Library” (2021)
# For some of these results: Measured potencies and affinities stand elsewhere.
# Legend:
# Set-up in all cases: scale not given: direction of the effect not stated beside the values
# [1] = target: Protein translocase subunit SecA (Escherichia coli (strain K12)) (UniProt P10408); test: Assay to Identify E. coli SecA ATPase Inhibitors; format: functional; conditions: 30 µM
# [2] = target: T1, Ubiquitin-activating enzyme e1, putative (Leishmania donovani (strain BPK282A1)) (UniProt E9BSI1); test: Leishmania donovani Ubiquitin Activating Enzyme (LdE1); format: functional; conditions: 30 µM
# T1 sequence (whole entry): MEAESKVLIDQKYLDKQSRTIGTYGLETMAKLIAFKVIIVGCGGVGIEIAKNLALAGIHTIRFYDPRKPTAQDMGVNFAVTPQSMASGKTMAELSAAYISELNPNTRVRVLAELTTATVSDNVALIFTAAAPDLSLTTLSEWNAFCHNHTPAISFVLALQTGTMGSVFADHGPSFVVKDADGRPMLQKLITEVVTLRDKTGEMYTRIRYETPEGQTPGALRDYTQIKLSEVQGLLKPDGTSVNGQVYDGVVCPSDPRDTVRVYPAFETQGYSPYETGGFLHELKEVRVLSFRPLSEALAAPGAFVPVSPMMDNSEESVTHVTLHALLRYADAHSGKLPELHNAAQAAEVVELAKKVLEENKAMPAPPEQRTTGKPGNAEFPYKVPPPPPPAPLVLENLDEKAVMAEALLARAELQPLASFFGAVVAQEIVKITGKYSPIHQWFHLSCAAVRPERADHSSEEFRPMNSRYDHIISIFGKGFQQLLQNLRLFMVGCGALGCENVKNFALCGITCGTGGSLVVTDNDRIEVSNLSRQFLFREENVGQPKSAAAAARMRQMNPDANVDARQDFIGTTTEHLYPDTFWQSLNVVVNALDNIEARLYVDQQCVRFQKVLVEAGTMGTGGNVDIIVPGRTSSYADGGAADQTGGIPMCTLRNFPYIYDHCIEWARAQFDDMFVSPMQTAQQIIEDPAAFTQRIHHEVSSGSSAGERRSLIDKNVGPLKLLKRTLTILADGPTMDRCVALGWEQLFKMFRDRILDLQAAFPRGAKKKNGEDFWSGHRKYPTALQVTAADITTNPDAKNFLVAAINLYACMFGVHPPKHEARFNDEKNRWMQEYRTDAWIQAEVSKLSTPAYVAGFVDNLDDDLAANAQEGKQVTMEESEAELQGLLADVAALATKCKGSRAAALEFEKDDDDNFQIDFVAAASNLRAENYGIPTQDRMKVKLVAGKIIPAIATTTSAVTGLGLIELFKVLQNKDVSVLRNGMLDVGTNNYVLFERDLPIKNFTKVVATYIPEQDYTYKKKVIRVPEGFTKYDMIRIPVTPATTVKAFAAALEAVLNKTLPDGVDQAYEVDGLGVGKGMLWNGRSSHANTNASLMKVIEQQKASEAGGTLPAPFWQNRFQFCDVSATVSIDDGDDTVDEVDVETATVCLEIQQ
# [3] = target: AMP-activated protein kinase, AMPK (Homo sapiens) (UniProt P54646+O43741+P54619+Q9UGJ0+Q9Y478+Q13131+Q9UGI9); test: AMP-dependent Kinase enzyme assay. An in vitro enzyme assay that detects ADP turnover that is directly proportional to AMPK activity. This uses naive AMPK that is activated during the assay with MK-8722; format: functional; conditions: 30 µM
# [4] = target: Sialic acid-binding Ig-like lectin 9 (Homo sapiens) (UniProt Q9Y336); test: Hs-Siglec9 ALPHAscreen SOP 20170721; conditions: 10 µM
# [5] = tested on: Trypanosoma cruzi; test: Trypanosoma cruzi phosphomannomutase and mannose-1-phosphate guanylyltransferase assay; format: functional; conditions: 10 µM
# [6] = target: T2, Arginase-2, mitochondrial (Homo sapiens) (UniProt P78540); test: in vitro enzyme assay to detect the production of urea directly proportional to the activity of Arginase II; format: functional; conditions: 33.3 µM; note: in the data most compounds retested in dose-response had high values
# T2 sequence (whole entry): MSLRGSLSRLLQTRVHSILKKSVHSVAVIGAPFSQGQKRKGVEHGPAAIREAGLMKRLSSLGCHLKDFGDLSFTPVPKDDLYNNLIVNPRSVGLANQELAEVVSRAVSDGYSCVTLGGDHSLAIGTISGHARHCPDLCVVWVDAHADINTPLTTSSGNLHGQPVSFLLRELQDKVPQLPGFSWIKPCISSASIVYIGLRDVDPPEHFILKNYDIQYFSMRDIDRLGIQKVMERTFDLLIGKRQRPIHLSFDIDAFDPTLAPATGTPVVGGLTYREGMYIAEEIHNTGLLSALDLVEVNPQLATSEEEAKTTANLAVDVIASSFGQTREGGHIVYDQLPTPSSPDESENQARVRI
# [7] = target: T3, Proteasome subunit beta (Trypanosoma cruzi) (UniProt O96673); test: Trypanosoma cruzi proteasome chymotrypsin-like activity (TcProtChymo) assay.; note: in the data most compounds retested in dose-response had high values; format: functional; conditions: 9.37 µM
# T3 sequence (whole entry): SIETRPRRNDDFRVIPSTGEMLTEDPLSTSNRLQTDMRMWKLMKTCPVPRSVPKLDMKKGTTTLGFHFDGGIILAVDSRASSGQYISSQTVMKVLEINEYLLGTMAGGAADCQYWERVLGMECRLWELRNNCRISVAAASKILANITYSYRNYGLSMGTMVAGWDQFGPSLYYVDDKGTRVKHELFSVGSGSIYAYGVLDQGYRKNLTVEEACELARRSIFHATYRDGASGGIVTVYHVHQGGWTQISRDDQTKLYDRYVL
# [8] = organism: Homo sapiens; test: To identify inhibition of the IFN signalling (Jak-Stat) pathway via expression of an eGFP reporter gene under the control of an IFN-stimulated response element (ISRE) containing MxA promoter.; format: functional; conditions: 30 µM
# [9] = target: T4, Tyrosyl-tRNA synthetase, putative (Trypanosoma cruzi (strain CL Brener)) (UniProt Q4DSP6); test: Trypanosoma cruzi tyrosyl tRNA synthetase (TcYRS) _High Tyrosine SOP; format: functional; conditions: 30 µM; note: in the data most compounds retested in dose-response had high values
# T4 sequence (whole entry): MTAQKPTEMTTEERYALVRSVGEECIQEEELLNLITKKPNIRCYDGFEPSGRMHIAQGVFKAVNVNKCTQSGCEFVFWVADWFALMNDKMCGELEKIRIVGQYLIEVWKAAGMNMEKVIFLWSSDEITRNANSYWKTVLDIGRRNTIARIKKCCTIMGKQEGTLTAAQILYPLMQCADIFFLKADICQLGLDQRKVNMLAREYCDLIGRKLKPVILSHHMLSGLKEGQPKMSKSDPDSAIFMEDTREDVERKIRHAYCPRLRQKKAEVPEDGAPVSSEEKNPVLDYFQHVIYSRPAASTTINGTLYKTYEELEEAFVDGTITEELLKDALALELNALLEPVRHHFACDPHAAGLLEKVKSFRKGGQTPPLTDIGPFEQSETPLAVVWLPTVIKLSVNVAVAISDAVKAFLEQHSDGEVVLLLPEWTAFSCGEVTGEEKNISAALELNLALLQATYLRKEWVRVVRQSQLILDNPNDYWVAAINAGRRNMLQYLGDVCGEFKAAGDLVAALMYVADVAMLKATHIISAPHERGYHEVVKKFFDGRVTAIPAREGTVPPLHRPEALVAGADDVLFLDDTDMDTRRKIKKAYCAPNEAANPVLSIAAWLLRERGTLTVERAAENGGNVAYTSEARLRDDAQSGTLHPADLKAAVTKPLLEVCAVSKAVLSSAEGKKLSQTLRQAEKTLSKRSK
# [10] = target: T4, Tyrosyl-tRNA synthetase, putative (Trypanosoma cruzi (strain CL Brener)); test: Trypanosoma cruzi tyrosyl tRNA synthetase (TcYRS) SOP; format: functional; conditions: 30 µM
# [11] = target: Chromo domain-containing protein 1 (Saccharomyces cerevisiae (strain ATCC 204508 / S288c) (Baker's yeast)) (UniProt P32657); test: ScCHD-1 Enzyme Inhibition Assay; format: functional; conditions: 30 µM; note: in the data most compounds retested in dose-response had high values
# Chromo domain-containing protein 1 (Saccharomyces cerevisiae (strain ATCC 204508 / S288c) (Baker's yeast)), sequence (P32657 whole entry, the tested form may be a part): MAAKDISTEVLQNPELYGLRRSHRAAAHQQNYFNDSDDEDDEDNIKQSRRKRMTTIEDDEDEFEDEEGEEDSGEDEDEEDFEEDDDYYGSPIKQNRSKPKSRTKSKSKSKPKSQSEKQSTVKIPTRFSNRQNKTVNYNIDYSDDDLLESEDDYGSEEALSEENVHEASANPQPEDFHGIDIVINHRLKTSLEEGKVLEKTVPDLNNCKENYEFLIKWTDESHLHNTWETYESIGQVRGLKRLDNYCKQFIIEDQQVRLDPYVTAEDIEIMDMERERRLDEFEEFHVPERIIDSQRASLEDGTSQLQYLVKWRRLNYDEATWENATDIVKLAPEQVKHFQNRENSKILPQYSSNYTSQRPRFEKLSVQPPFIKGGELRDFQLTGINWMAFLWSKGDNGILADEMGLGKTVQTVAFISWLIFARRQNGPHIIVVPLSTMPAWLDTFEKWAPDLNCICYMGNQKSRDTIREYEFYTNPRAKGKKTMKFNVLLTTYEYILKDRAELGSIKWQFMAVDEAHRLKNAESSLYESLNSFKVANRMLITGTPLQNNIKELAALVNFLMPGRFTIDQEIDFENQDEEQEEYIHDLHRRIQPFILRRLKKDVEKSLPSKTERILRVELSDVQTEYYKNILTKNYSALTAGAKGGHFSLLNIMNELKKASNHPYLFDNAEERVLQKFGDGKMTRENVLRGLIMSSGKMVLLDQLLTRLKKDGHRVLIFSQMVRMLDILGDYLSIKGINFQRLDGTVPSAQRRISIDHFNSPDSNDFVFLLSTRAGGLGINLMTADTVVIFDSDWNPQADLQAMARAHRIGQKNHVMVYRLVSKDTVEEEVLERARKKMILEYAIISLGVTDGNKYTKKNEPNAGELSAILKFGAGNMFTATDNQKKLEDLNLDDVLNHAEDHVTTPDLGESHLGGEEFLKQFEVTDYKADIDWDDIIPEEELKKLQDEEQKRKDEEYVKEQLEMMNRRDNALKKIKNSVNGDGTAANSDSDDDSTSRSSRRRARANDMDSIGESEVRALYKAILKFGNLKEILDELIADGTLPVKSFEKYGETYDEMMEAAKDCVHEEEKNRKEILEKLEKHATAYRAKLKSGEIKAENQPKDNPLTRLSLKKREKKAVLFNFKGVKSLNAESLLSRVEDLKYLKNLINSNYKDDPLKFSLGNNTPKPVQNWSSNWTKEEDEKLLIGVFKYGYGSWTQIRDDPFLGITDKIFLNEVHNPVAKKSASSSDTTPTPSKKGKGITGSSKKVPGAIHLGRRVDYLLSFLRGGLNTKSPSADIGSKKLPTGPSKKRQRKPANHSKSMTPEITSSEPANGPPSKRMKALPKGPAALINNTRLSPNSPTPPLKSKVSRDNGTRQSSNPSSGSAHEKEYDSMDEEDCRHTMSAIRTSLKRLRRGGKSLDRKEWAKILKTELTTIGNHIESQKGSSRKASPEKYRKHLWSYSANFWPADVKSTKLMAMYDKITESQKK
# Sialic acid-binding Ig-like lectin 9 (Homo sapiens), sequence (Q9Y336 whole entry): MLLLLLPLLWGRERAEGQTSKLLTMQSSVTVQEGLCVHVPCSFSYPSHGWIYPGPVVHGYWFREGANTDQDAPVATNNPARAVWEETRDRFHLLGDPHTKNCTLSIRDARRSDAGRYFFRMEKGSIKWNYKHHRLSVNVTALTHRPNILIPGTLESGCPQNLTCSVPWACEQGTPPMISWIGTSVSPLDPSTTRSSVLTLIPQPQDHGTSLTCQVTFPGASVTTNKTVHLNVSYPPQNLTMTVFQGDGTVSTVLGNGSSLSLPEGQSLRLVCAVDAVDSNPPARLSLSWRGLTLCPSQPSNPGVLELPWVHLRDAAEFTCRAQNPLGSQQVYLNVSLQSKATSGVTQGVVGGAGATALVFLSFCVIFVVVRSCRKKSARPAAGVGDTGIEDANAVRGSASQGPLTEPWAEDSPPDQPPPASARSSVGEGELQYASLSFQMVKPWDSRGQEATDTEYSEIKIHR
# Protein translocase subunit SecA (Escherichia coli (strain K12)), sequence (P10408 whole entry): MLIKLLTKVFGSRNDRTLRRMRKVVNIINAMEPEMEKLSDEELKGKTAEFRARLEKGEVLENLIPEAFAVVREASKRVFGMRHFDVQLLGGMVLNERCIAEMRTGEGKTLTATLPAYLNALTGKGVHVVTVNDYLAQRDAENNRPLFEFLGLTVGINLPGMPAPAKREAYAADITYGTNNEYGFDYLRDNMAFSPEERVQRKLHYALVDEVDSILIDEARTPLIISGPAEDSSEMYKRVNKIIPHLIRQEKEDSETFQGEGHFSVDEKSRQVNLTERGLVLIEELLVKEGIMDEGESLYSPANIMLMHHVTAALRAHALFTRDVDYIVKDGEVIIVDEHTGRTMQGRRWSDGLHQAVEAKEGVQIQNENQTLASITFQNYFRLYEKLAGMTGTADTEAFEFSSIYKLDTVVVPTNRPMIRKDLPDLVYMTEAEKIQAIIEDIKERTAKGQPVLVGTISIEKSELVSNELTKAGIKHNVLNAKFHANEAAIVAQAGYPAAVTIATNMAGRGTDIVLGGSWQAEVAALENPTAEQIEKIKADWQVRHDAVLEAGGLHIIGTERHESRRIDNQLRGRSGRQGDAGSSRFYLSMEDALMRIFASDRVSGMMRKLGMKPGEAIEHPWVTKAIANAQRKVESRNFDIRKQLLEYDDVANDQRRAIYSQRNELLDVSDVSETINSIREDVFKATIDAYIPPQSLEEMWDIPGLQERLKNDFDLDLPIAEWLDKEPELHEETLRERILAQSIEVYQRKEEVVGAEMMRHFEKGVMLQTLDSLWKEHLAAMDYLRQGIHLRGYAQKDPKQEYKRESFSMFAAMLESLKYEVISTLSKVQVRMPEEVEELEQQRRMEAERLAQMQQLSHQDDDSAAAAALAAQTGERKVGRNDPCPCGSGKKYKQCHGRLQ
Structure (SMILES),Percent Effect [1] [%],Percent Effect [2] [%],Percent Effect [3] [%],Percent Effect [4] [%],Percent Effect [5] [%],Percent Effect [6] [%],Percent Effect [7] [%],Percent Effect [8] [%],Percent Effect [9] [%],Percent Effect [10] [%],Percent Effect [11] [%]
CS(=O)(=O)c1ccc(OCCNCc2ccc(F)cc2F)cc1,-5.74,8.22,1.54,2.33,4.37,-7.19,9.85,6.01,8.33,13.6,-1.49
COCCC(=O)N1CCN(C)c2ncccc2C1,-4.6,2.6,1,7.83,-2.06,-1.38,3.83,2.13,5.38,6.17,2.1
CCn1cc(CN2CCCN(C(=O)CCCn3cncn3)CC2)cn1,-2.76,0,7.06,6.78,5.43,1.42,5.91,17.2,4.85,14.6,-6.03
Cc1cnn(CC2CCCN2C(=O)CCc2nc3ccccc3[nH]2)c1 (stereo unspecified),-4.12,7.59,-2.81,11.1,4.82,0.38,-3.69,-14.8,1.48,8.86,-1.08
Cc1nn(C)c(C)c1C1CCCN1Cc1nc(-c2ccco2)no1 (stereo unspecified),-1.05,10.8,-11.3,7.16,4.18,-2.03,3.23,26.2,10.9,23.2,-7.01
COCCC(=O)N1CCC(c2noc3nc(C)cc(C(F)(F)F)c23)CC1,-0.633,6.76,7.83,4.3,-6.13,-2.55,13.1,8.05,2.15,6.49,9.94
O=C(NCc1ccc(-n2cncn2)nc1)c1ccc2c(c1)CCO2,-5.02,8.11,-9.05,1.05,1.79,-2.4,-3.96,14.7,7.39,13.6,-6.1
CCCC1CCCN(Cc2csc(-c3cnn(C)c3)n2)CC1 (stereo unspecified),-2.48,-5.26,-0.945,-3.96,-0.376,-5.75,20.4,20.6,8.33,19.5,-4.84
Cc1cc(C[S+]([O-])CC(=O)NCC(C)C)no1 (stereo unspecified),-4.4,18.2,6.46,-1.61,-2.06,-2.49,0.676,-13.6,7.77,12.2,-5.33
CCn1ncc2c1CCCC2NCc1ccc(OC)c(C)c1 (stereo unspecified),-7.95,12.7,-10.6,11.1,7.08,-3.42,1.23,0.115,4.43,16.5,-6.17
O=C(NC1CCS(=O)(=O)C1)N1CCN(c2cnccn2)CC1 (stereo unspecified),-3.53,24.3,-10.3,4.95,1.58,-3.14,11.1,15.6,4.95,6.1,-6.05
